# Laboratory results: PubChem BioAssay (Tox21)
# Where “and” joins values, the source holds several entries; their conditions need not be identical. Identical values can stand only once. Inconclusive results are not listed. Entries that show only a call come without a potency. The source holds several records for some structures; these can differ, active in one and inactive in another. Calls of active or inactive are those of the source. Unless noted, the call rests on the fitted dose curve; in most records, active means well fitted curve in the direction sought with a large enough effect in the repeat runs; inconclusive means weak or mixed curves; inactive means no such curve, though single readings can be large; an effect the other way counts as inactive or inconclusive.
# Legend:
# [1] = qHTS assay for small molecule agonists of the p53 signaling pathway (AID 651631; calls by dose curve; further: nearly all actives have a fitted effect of over 15% in size)
# Method in brief: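 Readout was fluorescence from the LiveBLAzer FRET substrate, applied for 2 h at room temperature after 16 h compound exposure at 37 °C. Cells were the p53RE-bla HCT-116 line, with beta-lactamase driven by p53 response elements.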
# [2] = qHTS assay for small molecules that induce genotoxicity in human embryonic kidney cells expressing luciferase-tagged ATAD5 (AID 651632); further: nearly all actives have a fitted effect of over 15% in size
# Method in brief: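 HEK293T cells carrying luciferase-tagged ATAD5 were given compound or DMSO vehicle and incubated 16 hr at 37C, 5% CO2. Luciferase activity was read after 30 min at room temperature with Amplite; a rise signals genotoxic stress.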
# [3] = qHTS assay for small molecule agonists of the p53 signaling pathway - cell viability (AID 651633; calls by dose curve; further: series mostly up to about 83 µM; nearly all actives have a fitted effect of over 30% in size)
# Method in brief: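 p53RE-bla cells were treated with compound for 16 hours at 37 C. Cytotoxicity was then measured as CellTiter-Glo luminescence after 30 min at room temperature.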
# [4] = qHTS assay for small molecules that induce genotoxicity in human embryonic kidney cells expressing luciferase-tagged ATAD5 - cell viability (AID 651634; calls by dose curve; further: nearly all actives have a fitted effect of over 25% in size)
# Method in brief: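 HEK293T cells carrying luciferase-tagged ATAD5, 2,000 cells/well, exposed to compound for 15.5 hr at 37C. Viability read as live-cell protease activity by CellTiter-Fluor fluorescence after 30 min at 37C.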
# [5] = qHTS assay for small molecule disruptors of the mitochondrial membrane potential - cell viability (AID 720634; calls by dose curve;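 further: human HepG2 liver cancer cells; series mostly up to about 83 µM; nearly all actives have a fitted effect of over 20% in size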)
# Method in brief: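 HepG2 cells, 2,000 per well, attached overnight, then treated 1 hr at 37 C, 5% CO2. Viability read as ATP by CellTiter-Glo luminescence after 30 min at room temperature. Read in the same wells as the m-MPI membrane-potential dye assay.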
# [6] = qHTS assay for small molecule disruptors of the mitochondrial membrane potential (AID 720635)
# Method in brief: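 HepG2 cells exposed to compound 1 hr at 37C, then Mito-MPS dye 30 min. Ratio read of aggregate (540/590 nm) versus monomer (490/535 nm) fluorescence.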
# [7] = qHTS assay to test for compound auto fluorescence at 590 nm (red) in HepG2 cells (AID 720674)
# Method in brief: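 Fluorescence at 590 nm emission following 540 nm excitation was recorded from HepG2 wells one hour after compound transfer, with DMSO-only wells as vehicle and Rose Bengal sodium equivalency as the scale.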
# [8] = qHTS assay to test for compound auto fluorescence at 535 nm (green) in HepG2 cells (AID 720675)
# [9] = qHTS assay to test for compound auto fluorescence at 460 nm (blue) in HEK293 cells (AID 720678)
# Method in brief: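 Intrinsic compound fluorescence is recorded in live HEK293 cultures after overnight incubation at 37C, 5% CO2, using excitation 405 nm and emission 460 nm. Values are referenced to triamterene.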
# [10] = qHTS assay to test for compound auto fluorescence at 590 nm (red) in HEK293 cells (AID 720679)
# Method in brief: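 Red autofluorescence, HEK293 cells: 2,000 cells/well; attach 4-5 hr 37C; add 23 nL cpd or DMSO; incubate o/n 37C 5% CO2; read Ex540/Em590; Rose Bengal sodium reference.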
# [11] = qHTS assay to test for compound auto fluorescence at 535 nm (green) in HEK293 cells (AID 720680)
# [12] = qHTS assay to test for compound auto fluorescence at 460 nm (blue) in HEK293 cell free culture (AID 720681)
# Method in brief: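 Compounds were added to cell-free DMEM with 10% FBS and fluorescence read directly. The blue channel used 405 nm excitation and 460 nm emission, with triamterene as the reference fluorophore.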
# [13] = qHTS assay to test for compound auto fluorescence at 535 nm (green) in HEK293 cell free culture (AID 720682)
# Method in brief: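 Compounds were pin-transferred into cell-free DMEM with 10% FBS, and green fluorescence was read at excitation 485 nm and emission 535 nm. Intensities were expressed as fluorescein-equivalent values.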
# [14] = qHTS assay to test for compound auto fluorescence at 590 nm (red) in HepG2 cell free culture (AID 720684)
# Method in brief: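 Compounds are added to culture medium (MEM, 10% FBS) lacking cells, then fluorescence is read at excitation 540 nm, emission 590 nm, with Rose Bengal sodium as the equivalency standard.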
# [15] = qHTS assay to test for compound auto fluorescence at 460 nm (blue) in HepG2 cell free culture (AID 720685)
# Method in brief: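 Compound (23 nL) or DMSO pinned into cell-free MEM with 10% FBS; blue fluorescence read at 405/460 nm excitation/emission, expressed as auto-fluorescence equivalency to triamterene.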
# [16] = qHTS assay to test for compound auto fluorescence at 535 nm (green) in HepG2 cell free culture (AID 720686)
# [17] = qHTS assay to test for compound auto fluorescence at 460 nm (blue) in HepG2 cells (AID 720687)
# Method in brief: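 HepG2 cells in MEM with 10% FBS, attached overnight at 37 C, were exposed to compound or DMSO for 1 hr at 37 C, 5% CO2. Blue fluorescence was read at 405/460 nm, with triamterene as reference fluorophore.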
# [18] = biological target: Glucocorticoid receptor (Homo sapiens) (UniProt P04150); experiment: qHTS assay to identify small molecule agonists of the glucocorticoid receptor (GR) signaling pathway (AID 720691; active means well fitted activation curve with a large enough effect in the signal ratio in the repeat runs, not every such curve was filed as active; the % refers to the signal ratio; further: potency means the concentration at half of the fitted maximal effect)
# Sequence of Glucocorticoid receptor (Homo sapiens) (P04150 whole entry, looked up): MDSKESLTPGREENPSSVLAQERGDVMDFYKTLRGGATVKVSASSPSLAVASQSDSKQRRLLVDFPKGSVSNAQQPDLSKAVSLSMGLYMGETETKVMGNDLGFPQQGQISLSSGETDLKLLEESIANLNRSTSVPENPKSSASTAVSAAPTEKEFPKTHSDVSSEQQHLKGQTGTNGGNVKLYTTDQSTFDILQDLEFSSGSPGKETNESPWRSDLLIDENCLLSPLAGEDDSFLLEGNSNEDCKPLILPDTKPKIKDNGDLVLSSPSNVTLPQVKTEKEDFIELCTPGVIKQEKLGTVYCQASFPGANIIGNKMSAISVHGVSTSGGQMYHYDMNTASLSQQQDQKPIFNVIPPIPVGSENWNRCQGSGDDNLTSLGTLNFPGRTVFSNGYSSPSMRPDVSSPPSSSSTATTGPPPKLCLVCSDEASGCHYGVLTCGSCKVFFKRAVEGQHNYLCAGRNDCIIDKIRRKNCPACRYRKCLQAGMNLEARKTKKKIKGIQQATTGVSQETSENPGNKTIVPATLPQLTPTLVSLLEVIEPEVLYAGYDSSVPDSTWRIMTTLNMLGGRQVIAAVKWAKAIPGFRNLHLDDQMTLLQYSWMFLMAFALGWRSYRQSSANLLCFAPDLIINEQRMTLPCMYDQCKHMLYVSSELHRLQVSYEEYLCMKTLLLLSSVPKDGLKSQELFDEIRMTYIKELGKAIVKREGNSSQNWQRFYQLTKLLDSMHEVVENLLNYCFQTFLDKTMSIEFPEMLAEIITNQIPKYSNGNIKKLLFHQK
# Method in brief: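 GR-bla HeLa cells carrying a GRE-driven beta-lactamase reporter, exposed to compounds for 18 h at 37 C. Reporter activation read as fluorescence after 2 h with LiveBLAzer B/G FRET substrate at room temperature.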
# [19] = biological target: Glucocorticoid receptor (Homo sapiens) (UniProt P04150); experiment: qHTS assay to identify small molecule antagonists of the glucocorticoid receptor (GR) signaling pathway (AID 720692; active means well fitted inhibition curve with a large enough effect in the signal ratio in the repeat runs, not every such curve was filed as active; the % refers to the signal ratio)
# Method in brief: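 GR-bla HeLa cells carrying a GRE-driven beta-lactamase reporter received compound after 4 h plating, then dexamethasone (5 nM final). After 18 h at 37C, the FRET substrate was loaded for 2 h at room temperature and fluorescence read.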
# [20] = qHTS assay to test for compound auto fluorescence at 590 nm (red) in HEK293 cell free culture (AID 720683)
# Method in brief: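 Cell-free wells of DMEM with 10% FBS received compound, and intrinsic fluorescence was read at excitation/emission 540/590 nm. Values expressed as equivalence to Rose Bengal sodium.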
compound,measurement,setting,value
CCn1ccnc1CC1COc2ccccc2O1 (stereo not given),outcome,[1],inactive
same,Potency,[2],inactive
same,outcome,[3],inactive
same,Potency,[4],inactive
same,Potency,[5],inactive
same,Potency,[6],inactive
same,outcome,[7],inactive
same,outcome,[8],inactive
same,outcome,[9],inactive
same,outcome,[10],inactive
same,outcome,[11],inactive
same,outcome,[12],inactive
same,outcome,[13],inactive
same,outcome,[14],inactive
same,outcome,[15],inactive
same,outcome,[16],inactive
same,outcome,[17],inactive
same,Potency,[18],inactive
C[C@H]1C[C@@H](O)CC(C)(C)C1,outcome,[1],inactive
same,Potency,[2],inactive
same,outcome,[3],inactive
same,Potency,[4],inactive
same,Potency,[5],inactive
same,Potency,[6],inactive
same,outcome,[7],inactive
same,outcome,[8],inactive
same,outcome,[9],inactive
same,outcome,[10],inactive
same,outcome,[11],inactive
same,outcome,[12],inactive
same,outcome,[13],inactive
same,outcome,[15],inactive
same,outcome,[16],inactive
same,Potency,[18],inactive
same,Potency,[19],inactive
CCCCCCCCCCCCCC=O,activation,[1],-3.36% [at 8.3 µM] (inactive)
same,activation,[2],2.51% [at 8.08 µM] (inactive)
same,"activity change, negative = cytotoxicity",[3],18.4% [at 8.08 µM] (inactive)
same,"activity, negative = cytotoxicity",[4],13.3% [at 8.08 µM] (inactive)
same,"activity change, negative = cytotoxicity",[5],12.2% [at 8.08 µM] (inactive)
same,"ratio activity, negative = MMP loss",[6],25.8% [at 8.08 µM] (inactive)
same,"fluorescence, relative to Rose Bengal",[7],0.0167% [at 3.72 µM] (inactive)
same,"fluorescence, % of fluorescein control",[8],0.0875% [at 3.72 µM] (inactive)
same,"fluorescence, % of triamterene",[9],-0.166% [at 3.72 µM] (inactive)
same,"fluorescence, % of fluorescent control",[10],-0.804% [at 3.72 µM] (inactive)
same,"fluorescence, % of fluorescein",[11],0.0656% [at 3.72 µM] (inactive)
same,"fluorescence, % of fluorescent control",[12],-0.0434% [at 3.72 µM] (inactive)
same,"fluorescence, % of fluorescent control",[20],0.0516% [at 3.72 µM] (inactive)
same,"fluorescence, % of fluorescent control",[15],-0.0093% [at 3.72 µM] (inactive)
same,"fluorescence, % of fluorescent control",[17],-0.0327% [at 3.72 µM] (inactive)
CC(=O)Nc1c(I)cc(I)c(C(=O)O)c1I,outcome,[1],inactive
same,Potency,[2],inactive
same,outcome,[3],inactive
same,Potency,[4],inactive
same,Potency,[5],inactive
same,Potency,[6],inactive
same,outcome,[7],inactive
same,outcome,[8],inactive
same,outcome,[9],inactive
same,outcome,[10],inactive
same,outcome,[11],inactive
same,outcome,[12],inactive
same,outcome,[13],inactive
same,outcome,[20],inactive
same,outcome,[14],inactive
same,outcome,[15],inactive
same,outcome,[16],inactive
same,outcome,[17],inactive
same,Potency,[18],inactive
same,Potency,[19],inactive
CCCCCCOC(=O)CCCCC(=O)OCCCCCC,outcome,[1],inactive
same,Potency,[2],inactive
same,outcome,[3],inactive
same,Potency,[4],inactive
same,Potency,[5],inactive
same,Potency,[6],inactive
same,outcome,[7],inactive
same,outcome,[8],inactive
same,outcome,[9],inactive
same,outcome,[10],inactive
same,outcome,[11],inactive
same,outcome,[12],inactive
same,outcome,[13],inactive
same,outcome,[20],inactive
same,outcome,[15],inactive
same,outcome,[16],inactive
same,outcome,[17],inactive
COCCc1ccc(OCC(O)CNC(C)C)cc1 (stereo not given),outcome,[1],inactive
same,Potency,[2],inactive
same,outcome,[3],inactive
same,Potency,[4],inactive
same,Potency,[5],inactive
same,Potency,[6],inactive
same,outcome,[7],inactive
same,outcome,[8],inactive
same,outcome,[9],inactive
same,outcome,[10],inactive
same,outcome,[11],inactive
same,outcome,[12],inactive
same,outcome,[20],inactive
same,outcome,[14],inactive
same,outcome,[15],inactive
same,outcome,[16],inactive
same,outcome,[17],inactive
same,Potency,[18],inactive and 10.7 µM (active)
same,Potency,[19],inactive
CCCc1cc(C(N)=S)ccn1,outcome,[1],inactive
same,Potency,[2],inactive
same,outcome,[3],inactive
same,Potency,[4],inactive
same,Potency,[5],inactive
same,Potency,[6],inactive
same,outcome,[7],inactive
same,outcome,[8],inactive
same,outcome,[9],inactive
same,outcome,[10],inactive
same,outcome,[12],inactive
same,outcome,[20],inactive
same,outcome,[14],inactive
same,outcome,[15],inactive
same,outcome,[16],inactive
same,outcome,[17],inactive
same,Potency,[18],inactive
O=C1CCCCCCCCCCCN1,outcome,[1],inactive
same,Potency,[2],inactive
same,outcome,[3],inactive
same,Potency,[5],inactive
same,Potency,[6],inactive
same,outcome,[7],inactive
same,outcome,[8],inactive
same,outcome,[9],inactive
same,outcome,[10],inactive
same,outcome,[11],inactive
same,outcome,[12],inactive
same,outcome,[13],inactive
same,outcome,[14],inactive
same,outcome,[15],inactive
same,outcome,[16],inactive
same,Potency,[18],inactive
same,Potency,[19],inactive
